Data: PubChem BioAssay (NCATS)
Inconclusive results are not listed. Calls of active or inactive are those of the source. The call rests on the fitted dose curve; in most records, active means well fitted curve in either direction with a large enough effect (not every such curve was filed as active); inconclusive means small, poorly fitted or top-dose-only effect, or another doubt; inactive means flat fitted curve, though single readings scatter.

Biological target: Mitogen-activated protein kinase 10 (Mus musculus) (UniProt Q61831)
Assay: JNK3 AlphaScreen Assay (AID 530);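 further: kinase came from lysate of stimulated human HepG2 cells; signal reports phosphorylation of biotinylated GST-cJun 1-79 at Ser73 with 10 µM ATP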
Conditions: JNK3 lysate, c-Jun phosphorylation; series mostly up to 57.1 µM
Procedure, shortened: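 Kinase buffer: 20 mM Tris-HCl pH 7.6, 10 mM MgCl2, 1 mM DTT, 0.1 mM Na3VO4, 0.01% Tween-20; ATP 10 uM. Substrate biotin-GST-cJun(1-79), enzyme from activated HepG2 lysates. Detection by Ser73 phospho-antibody AlphaScreen.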

outcome, inactive:
COC(=O)[C@@]1(Cc2ccc(OC)cc2)[C@H]2c3cc(C(=O)N(C)C)n(C)c3C[C@H]2CN1C(=O)c1ccccc1
COC(=O)[C@@]1(Cc2ccc(F)cc2)[C@H]2c3cc(C(=O)N(C)C)n(Cc4nc5ccccc5[nH]4)c3C[C@H]2CN1C(=O)c1ccccc1
Cc1ccc(CNC(=O)[C@H](C)[C@H]2C[C@]2(C)[C@H](NC(=O)OCc2ccccc2)c2ccccc2)o1
COC(=O)[C@@H]1C[C@H]1[C@@H](NC(C)=O)c1ccccc1
Cc1ccc(CNC(=O)[C@H](C)[C@@H]2C[C@@]2(C)[C@@H](NC(=O)OCc2ccccc2)c2ccccc2)o1
COC(=O)[C@@H]1C[C@H]1[C@@H](NS(=O)(=O)c1ccccc1)c1ccccc1
COC(=O)[C@@]1(Cc2ccc(OC)cc2)[C@H]2c3cc(C(=O)N4CCCC4)n(Cc4ccc(C)c(F)c4F)c3C[C@H]2CN1C(=O)c1ccccc1
COC(=O)[C@@]1(Cc2ccc(OC)cc2)[C@H]2c3cc(C(=O)N(C)C)n(CCO)c3C[C@H]2CN1C(=O)c1ccccc1
COC(=O)[C@H]1C[C@@H]1[C@H](NC(C)=O)c1ccccc1
COC(=O)[C@@]1(Cc2ccc(F)cc2)[C@H]2c3cc(C(=O)N4CCCC4)n(Cc4ccc(C(F)(F)F)nc4)c3C[C@H]2CN1C(=O)c1ccccc1
COC(=O)[C@@]1(Cc2ccc(F)cc2)[C@H]2c3cc(C(=O)N4CCCC4)n(C[C@H](O)CO)c3C[C@H]2CN1C(=O)c1ccccc1
